Binding signal data for 42 sequences are collected here from publication PMC10726135, “HNF4α isoforms regulate the circadian balance between carbohydrate and lipid metabolism in the liver”.

Whole data set: some 18,000 sequences, median “log2 normalized intensity” near 0.36, cut for the highest 2% near 7.3. For the sample, the highest values were picked, then their nearest neighbours and some sequences at random.

This test concerns the target T1, HNF4alpha8 (COS-7 nuclear extract) (Homo sapiens, UniProt P41235-5 1-452).
T1 sequence: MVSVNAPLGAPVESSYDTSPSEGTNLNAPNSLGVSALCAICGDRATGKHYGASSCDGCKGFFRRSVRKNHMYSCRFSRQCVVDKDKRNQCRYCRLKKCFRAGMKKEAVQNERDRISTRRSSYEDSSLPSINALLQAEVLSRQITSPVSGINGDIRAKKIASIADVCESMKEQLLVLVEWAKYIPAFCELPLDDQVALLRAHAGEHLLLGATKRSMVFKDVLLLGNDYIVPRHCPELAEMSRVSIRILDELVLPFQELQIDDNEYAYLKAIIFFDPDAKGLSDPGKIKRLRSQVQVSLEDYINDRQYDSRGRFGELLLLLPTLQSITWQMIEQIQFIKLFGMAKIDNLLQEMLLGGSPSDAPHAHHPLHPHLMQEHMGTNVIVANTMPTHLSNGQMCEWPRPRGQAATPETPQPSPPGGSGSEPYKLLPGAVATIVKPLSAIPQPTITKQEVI
As to the kind of experiment: protein-binding microarray; COS-7 nuclear extract on double-stranded Agilent 4x180k PBM; binding buffer, salt, pH and temperature not given in the material; high values mean tight binding. The following applies: chain copies: 2; label: 3' end of strand 1 on the slide; dsDNA, one strand shown. The gist of the method: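 Binding signal is the background-corrected, normalized gProcessedSignal calculated by Agilent software. It was measured by applying nuclear extracts of COS-7 cells transiently transfected with a human HNF4α isoform expression vector to a custom Agilent SurePrint G3 4x180k array of ~44,000 double-stranded ~60-nt test sequences in quadruplicate, then imaging bound HNF4α on an Agilent G2565CA scanner at 2-µm resolution.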
As to “TTGAACCTTGGGTCTGTAATCTCACAACTCGCCTAGGGAGATTAGAGTATCGGTCGA”, the binding signal was 1.98 log2 normalized intensity. On to “TGGACTTTGGTCCTGGTCAGACTTGCCACGGCCTAGGGAGATTAGAGTATCGGTCGA”, for which the binding signal was found to be 5.42 log2 normalized intensity. Turning to “CCATTTTGGACTTTGACCTCCAAAATTATAGCCTAGGGAGATTAGAGTATCGGTCGA”, the binding signal was 10.9 log2 normalized intensity.

With “GCAGCTCTTTACAAAGCCCATGCTGGACCCGCCTAGGGAGATTAGAGTATCGGTCGA”, the binding signal amounted to 4.69 log2 normalized intensity. As to “ATTAGCTTCTGTTCAGGAGTTGTCTGTCCAGCCTAGGGAGATTAGAGTATCGGTCGA”, the binding signal was 1.39 log2 normalized intensity.

Turning to “TGAAAGTTCTCTGGGCTTTTTGATCTTGTCGCCTAGGGAGATTAGAGTATCGGTCGA”, the binding signal was 1.25 log2 normalized intensity.

“GGGGAGGGCATGGACTTTGGAATTAAGGAGGCCTAGGGAGATTAGAGTATCGGTCGA”: the binding signal worked out at 5.91 log2 normalized intensity. With “CCCGCCTTTGACACAGGCGACCTTCGCTCGGCCTAGGGAGATTAGAGTATCGGTCGA”, the binding signal is 6.06 log2 normalized intensity. “ACTTTGGACCTTTGTGTGTGTGTGTGTGTGGCCTAGGGAGATTAGAGTATCGGTCGA”: the binding signal is 3.49 log2 normalized intensity. Turning to “TAGCTTTAGCCGGACTTTGTCCTTTGATTTGCCTAGGGAGATTAGAGTATCGGTCGA”, the binding signal stood at 7.5 log2 normalized intensity. On to “CTAGGAAACTGACCTTTGCTCATGACTATTGCCTAGGGAGATTAGAGTATCGGTCGA”, for which the binding signal turned out to be 6.61 log2 normalized intensity. In the case of “CAGTTGACCTTTGAACACCACAAGTTTGAAGCCTAGGGAGATTAGAGTATCGGTCGA”, the binding signal was determined as 6.74 log2 normalized intensity. Turning to “AAAGGCTGTCACACTTGCCCTTTGCCCTCAGCCTAGGGAGATTAGAGTATCGGTCGA”, the binding signal stood at 8.84 log2 normalized intensity. Then “GCCAAGGGCAGTGTTTGCCCAGCTTGAATCGCCTAGGGAGATTAGAGTATCGGTCGA”, with -0.771 log2 normalized intensity. Consider “ACAGCGTTTTCCCATTCATGACATTGATTTGCCTAGGGAGATTAGAGTATCGGTCGA”, for which the binding signal was determined as 1.47 log2 normalized intensity. Consider “TCCTTCAGCGTGAACTTTGACATGAGAGAAGCCTAGGGAGATTAGAGTATCGGTCGA”, for which the binding signal is 4.21 log2 normalized intensity. For “CAACTCCAAAGTCCAAAGTCCAGTCTTATCGCCTAGGGAGATTAGAGTATCGGTCGA”, the binding signal was found to be 8.47 log2 normalized intensity. With “CCTCAGTGTGGGACTTTGGTCTGCTGAGTCGCCTAGGGAGATTAGAGTATCGGTCGA”, the binding signal worked out at 3.95 log2 normalized intensity. Turning to “ACTCAGGCATTCTGACCTTTGTCTCCAGGCGCCTAGGGAGATTAGAGTATCGGTCGA”, the binding signal was 6.52 log2 normalized intensity. Turning to “GAATGACTTTGGGGAAATGACCTTTGTCCAGCCTAGGGAGATTAGAGTATCGGTCGA”, the binding signal was determined as 9.48 log2 normalized intensity.

Consider “AGCCTACCCACCCACACCTCCCCTTTGTTTGCCTAGGGAGATTAGAGTATCGGTCGA”, for which the binding signal came out at 3.22 log2 normalized intensity.

On to “GAGATAAGTCACCTTATCAAGTCCGAACTCGCCTAGGGAGATTAGAGTATCGGTCGA”, for which the binding signal is 1.35 log2 normalized intensity. As for “AAGTTCATGGAAAGTTTCACTTTCTCTTATGCCTAGGGAGATTAGAGTATCGGTCGA”, the binding signal is 0.0777 log2 normalized intensity. As to “AACCCGCCCCCTCCCCCTGCCGGCGGCGCAGCCTAGGGAGATTAGAGTATCGGTCGA”, the binding signal is 6.05 log2 normalized intensity. For “AAATGCTGATAATGATATGGACAATGAAATGCCTAGGGAGATTAGAGTATCGGTCGA”, the binding signal amounted to 0.122 log2 normalized intensity.

Turning to “TGAGCCATCCTGAACAAATGTACTGGATATGCCTAGGGAGATTAGAGTATCGGTCGA”, the binding signal worked out at -0.391 log2 normalized intensity.

In the case of “ATAGCTGCCTGTGTGTTCTGCTATTCATTAGCCTAGGGAGATTAGAGTATCGGTCGA”, the binding signal came out at 0.562 log2 normalized intensity. On to “CTGTGGTCATTAATTAACTTGTGTTCAGAGGCCTAGGGAGATTAGAGTATCGGTCGA”, for which the binding signal came out at 1.07 log2 normalized intensity. Consider “AATATCTCAGCACATGGCAGTGTACACTAGGCCTAGGGAGATTAGAGTATCGGTCGA”, for which the binding signal was found to be 0.805 log2 normalized intensity. Consider “CTGACCTCTTTTGGATTTTTCCATATCTGTGCCTAGGGAGATTAGAGTATCGGTCGA”, for which the binding signal was found to be 1.57 log2 normalized intensity. Take “AAGAAGAGCTCAGTCACAGCAGTGGACTTTGCCTAGGGAGATTAGAGTATCGGTCGA”: the binding signal turned out to be 7.41 log2 normalized intensity. Then “CCACCCTATTGATGCAAGGACAATGTCTAGGCCTAGGGAGATTAGAGTATCGGTCGA”, with 1.38 log2 normalized intensity; and “AGAGAGTTCTATGGGATGACCTTTGAGCAAGCCTAGGGAGATTAGAGTATCGGTCGA”, with 7.89 log2 normalized intensity. “TTTGGAGTTTGACCTGGAGCCAGGGCCTTTGCCTAGGGAGATTAGAGTATCGGTCGA”: the binding signal was 3.92 log2 normalized intensity. Consider “CCACTAGAGAGACCGTCCCTGGGTACAACTGCCTAGGGAGATTAGAGTATCGGTCGA”, for which the binding signal is 1.33 log2 normalized intensity. In the case of “AAGAGACTTTGCCCTTTTTTTCTCTCCCCTGCCTAGGGAGATTAGAGTATCGGTCGA”, the binding signal stood at 3.92 log2 normalized intensity. Then “TCCAGTGGACATTGGCCCTTTGACCTTTAAGCCTAGGGAGATTAGAGTATCGGTCGA”, with 8.05 log2 normalized intensity; and “GTGACCTTTGACCTCAGAGAGCCGGAAACTGCCTAGGGAGATTAGAGTATCGGTCGA”, with 8.02 log2 normalized intensity; and “CTTGGCTGTGTCCCTTGACCAAAGGTCACTGCCTAGGGAGATTAGAGTATCGGTCGA”, with 7.67 log2 normalized intensity. For the sequence “ATATCCTGACTGCTGACCTTTAAGCCTATAGCCTAGGGAGATTAGAGTATCGGTCGA”, the binding signal is 4.7 log2 normalized intensity.

For “TGTGACAGAAGTCATGTCTCATTGCCCCTTGCCTAGGGAGATTAGAGTATCGGTCGA”, the binding signal amounted to 4.58 log2 normalized intensity. For the sequence “ACAACCAGGGAGATGTGAGCGACCTTTGCAGCCTAGGGAGATTAGAGTATCGGTCGA”, the binding signal was 4.55 log2 normalized intensity.
